The record followed here is the supplement of paper PMC8975748.

Counter-ions that a name gives are not always drawn. ± gives the standard deviation of the averaged measurements.

This experiment relates to Saccharomyces cerevisiae BY4741 SeMeCo community. The experiment is described as follows: mean cell size (pixel area) (pixels); higher = larger cells. As to conditions: 10 µM; 24 h; SM minimal medium. In short, it runs like this: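 Harmony analysis of automated confocal images of paraformaldehyde-fixed yeast gave the mean cell pixel area per well. The yeast was a Saccharomyces cerevisiae BY4741 community carrying four plasmids, each with a fluorescent marker and each complementing one auxotrophy, incubated for 24 h in SM medium containing drug at a final 10 µM in 384-well plates. Results are averaged over 3 replicates. Same SeMeCo high-content imaging drug screen: Selleck FDA-approved drugs at 10 µM, 24 h in SM medium, 384-well plates, 3 replicates.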
Take `CC(=O)OCC1=C(C(=O)O)N2C(=O)[C@@H](N)[C@H]2SC1` [7-Aminocephalosporanic acid]: the mean cell size amounted to 12.28 ± 0.11.

As for `CCOC(=O)Nc1ccc(NCc2ccc(F)cc2)cc1N` [Retigabine 2HCl], the mean cell size was found to be 12.5 ± 0.25.

In turn, `CCCN1C[C@H](CSC)C[C@@H]2c3cccc4[nH]cc(c34)C[C@H]21` [Pergolide Mesylate] yielded a mean cell size of 12.4 ± 0.25.

As to `CNC1CC(N)C(O)C(OC2OC(CO)C(O)C3OC4(OC(C(N)CO)C(O)C(O)C4O)OC23)C1O` (stereo not given) [Hygromycin B], the mean cell size was found to be 11.8 ± 0.24.

`Cc1cc(C(C#N)c2ccc(Cl)cc2)c(Cl)cc1NC(=O)c1cc(I)cc(I)c1O` (stereo not given) [Closantel] yielded a mean cell size of 12.3 ± 0.27.

As for `C#C[C@]1(O)C=C[C@H]2[C@@H]3CCC4=CC(=O)CC[C@@H]4[C@H]3CC[C@@]21CC` [Gestodene], the mean cell size was 12.5 ± 0.17.

In the case of `COc1ccc(C=O)cc1` [p-Anisaldehyde], the mean cell size was 12.3 ± 0.27.

`CC(=O)c1c(O)cc(C)oc1=O` [Sodium dehydroacetate]: the mean cell size turned out to be 12.3 ± 0.038.

The molecule `CCCCCCCCCCCCCCCC[n+]1ccccc1` [Cetylpyridinium Chloride] returned a mean cell size of 11.2 ± 0.14.

`CC[N+](C)(CC)CCOC(=O)C(O)(c1ccccc1)c1ccccc1` [Methylbenactyzine Bromide]: the mean cell size came out at 12.6 ± 0.34.

Take `C[C@@H]1[C@H](O)[C@@H](C)/C=C/C=C/CC/C=C/C=C/C=C/C=C/[C@H](O[C@H]2O[C@@H](C)[C@H](O)[C@@H](N)[C@H]2O)C[C@@H]2O[C@](O)(C[C@@H](O)[C@H](O)CC[C@@H](O)C[C@@H](O)C[C@@H](O)CC(=O)O[C@H]1C)C[C@H](O)[C@H]2C(=O)O` [Nystatin (Fungicidin)]: the mean cell size was determined as 9.704 ± 0.046.

Turning to `CC[C@H]1CN2CC[C@]3(C(=O)Nc4ccccc43)[C@@H]2C[C@@H]1/C(=C\OC)C(=O)OC` [Rhynchophylline], the mean cell size was 12.38 ± 0.1.

With `O=c1[nH]c2ccccc2n1CCCN1CCC(n2c(=O)[nH]c3cc(Cl)ccc32)CC1` [Domperidone], the mean cell size was found to be 12.6 ± 0.23.

`C[N+]12CCC(CC1)C(OC(=O)C(O)(c1ccccc1)c1ccccc1)C2` (stereo not given) [Clidinium Bromide]: the mean cell size was determined as 12.4 ± 0.13.

In the case of `CCOC(=O)Nc1ccc(NCc2ccc(F)cc2)cc1N` [Retigabine], the mean cell size stood at 12.58 ± 0.12.

Consider `COc1ccc(C(CN(C)C)C2(O)CCCCC2)cc1` (stereo not given) [Venlafaxine], for which the mean cell size is 12.1 ± 0.091.

On to `C[N+]1(C)[C@@H]2C[C@@H](OC(=O)[C@H](CO)c3ccccc3)C[C@H]1[C@@H]1O[C@@H]12` [Methscopolamine], for which the mean cell size is 12.49 ± 0.031.

`Cc1cc(O)ccc1Cl` [Chlorocresol] displayed a mean cell size of 12.6 ± 0.13.

Regarding `Nc1nc(N)nc(NC2CC2)n1` [Cyromazine], the mean cell size turned out to be 12.46 ± 0.1.

As to `CC(C)=CCOc1c2occc2cc2ccc(=O)oc12` [Imperatorin], the mean cell size was determined as 12.6 ± 0.14.

In turn, `N#Cc1nn(-c2c(Cl)cc(C(F)(F)F)cc2Cl)c(N)c1[S+]([O-])C(F)(F)F` (stereo not given) [Fipronil] had a mean cell size of 12.3 ± 0.2.

`CN(C)C(=O)Oc1cccc([N+](C)(C)C)c1` [Neostigmine Bromide]: the mean cell size came out at 11.8 ± 0.15.

`C=CC[C@]1(O)CC[C@H]2[C@@H]3CCC4=CC(=O)CCC4=C3C=C[C@@]21C` [Altrenogest] gave a mean cell size of 12.58 ± 0.1.

`Cn1cc(C2=C(c3cn(C4CCN(Cc5ccccn5)CC4)c4ccccc34)C(=O)NC2=O)c2ccccc21` came in with a mean cell size of 12.41 ± 0.12.

`CCN(C)C(=O)Oc1cccc([C@H](C)N(C)C)c1` [Rivastigmine Tartrate]: the mean cell size was found to be 12.38 ± 0.056.

In turn, `CN1[C@@H]2CC[C@H]1C[C@@H](OC(=O)C(CO)c1ccccc1)C2` (stereo not given in full) [Atropine sulfate monohydrate] registered a mean cell size of 12.26 ± 0.093.

The molecule `NCC(O)c1ccc(O)cc1` (racemic) [(+,-)-Octopamine HCl] showed a mean cell size of 12.3 ± 0.14.

As to `C[N+](C)(C)CCCCCCCCCC[N+](C)(C)C` [Decamethonium Bromide], the mean cell size was 12.47 ± 0.097.

`CN1C(=O)COc2c(C(=O)NC3CN4CCC3CC4)cc(Cl)cc21` (stereo not given) [Azasetron HCl] yielded a mean cell size of 12 ± 0.075.

On to `C[C@@H]1O[C@@H](O[C@H]2C[C@@H](O)[C@]3(CO)[C@H]4[C@H](O)C[C@]5(C)[C@@H](C6=CC(=O)OC6)CC[C@]5(O)[C@@H]4CC[C@]3(O)C2)[C@H](O)[C@H](O)[C@H]1O` [Ouabain], for which the mean cell size was 12.3 ± 0.32.

`CN1c2ccccc2C(NCCCCCCC(=O)O)c2ccc(Cl)cc2S1(=O)=O` (stereo not given) [Tianeptine sodium] returned a mean cell size of 12.6 ± 0.24.

`C=C(C)[C@H]1Cc2c(ccc3c2O[C@@H]2COc4cc(OC)c(OC)cc4[C@@H]2C3=O)O1` [Rotenone (Barbasco)]: the mean cell size worked out at 12.67 ± 0.1.

On to `COc1ccc2c3c([nH]c2c1)C(C)=NCC3` [Harmaline], for which the mean cell size was found to be 12.4 ± 0.34.

`C[C@@H]1CC[C@H]2[C@@H](C)C(=O)O[C@@H]3O[C@@]4(C)CC[C@@H]1[C@]32OO4` [Artemisinin] came in with a mean cell size of 12.3 ± 0.3.

`CC(C)(O)C(Cl)(Cl)Cl` [Chlorobutanol] gave a mean cell size of 12.5 ± 0.16.

In turn, `CCN(CC)CCOC(=O)C(O)(c1ccccc1)c1ccccc1` [Benactyzine hydrochloride] displayed a mean cell size of 12.4 ± 0.051.

Molecule `Cc1cc(C(C#N)c2ccc(Cl)cc2)c(Cl)cc1NC(=O)c1cc(I)cc(I)c1O` (stereo not given) [Closantel Sodium] yielded a mean cell size of 12.2 ± 0.24.

Take `CC1(C)S[C@@H]2[C@H](N)C(=O)N2[C@H]1C(=O)O` [6-Aminopenicillanic acid]: the mean cell size worked out at 12.1 ± 0.25.

In turn, `O=c1cccc2n1C[C@@H]1CNC[C@H]2C1` [Cytisine] displayed a mean cell size of 12.6 ± 0.21.

`CN(C)C(=O)Oc1ccc[n+](C)c1` [Pyridostigmine Bromide] yielded a mean cell size of 12.54 ± 0.1.
